Reference: PubChem BioAssay (NCATS)
Several values for one entry are separate records, joined by “and”; a condition that tells them apart may be missing. Equal entries are not always repeated. Records with an inconclusive call do not appear. Activity calls are given as the source filed them. Calls follow the shape of the dose curve; as a rule, active = well fitted curve in the direction sought with a large enough effect; inconclusive = small, poorly fitted or top-dose-only effect, or another doubt; inactive = no such curve, though single readings can be large; an effect the other way counts as inactive or inconclusive.

Tests used:
NIH3T3 = experiment: qHTS assay to identify novel small-molecules to repurpose for Merkel cell carcinoma treatment (AID 1296009); details: MCC and control cell lines, CellTiter-Glo viability, 72 h; at 44.8 µM (top of the series) unless noted; also: nearly all actives have a fitted effect of over 60% in size; also: potency is read from the fitted curve at half-maximal effect
Summary of the method: (§1)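 Luminescence from CellTiter-Glo, read 10 min after addition at room temperature, reported viability following a 72 hr, 37 degree celsius treatment with NPC or MIPE compounds in titration; values normalized to plate controls.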

UISO = experiment: as above; details: MCC and control cell lines, CellTiter-Glo viability, 72 h; series mostly up to 46 µM
Summary of the method: as §1

WaGa = experiment: as above; details: MCC and control cell lines, CellTiter-Glo viability, 72 h; series mostly up to 46 µM
Summary of the method: as §1

C33A = experiment: Primary qHTS to identify gynecologic anti-cancer compounds using libraries of approved drugs and bioactive compounds (AID 1345084); details: Gynecologic cancer cell panel viability, ATPlite luminescence, 48 h; series mostly up to 57.5 µM; also: nearly all actives have a fitted effect of over 55% in size
Summary of the method: (§2)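 Measured: luminescence after ATPlite addition (15 min, RT). Exposure: 48 h, 37 C, 5% CO2.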

CASKI = experiment: as above; details: Gynecologic cancer cell panel viability, ATPlite luminescence, 48 h; series mostly up to 57.5 µM
Summary of the method: as §2

Es-2 = experiment: as above; details: Gynecologic cancer cell panel viability, ATPlite luminescence, 48 h; series mostly up to 57.5 µM
Summary of the method: as §2

HeLa = experiment: as above; details: Gynecologic cancer cell panel viability, ATPlite luminescence, 48 h; series mostly up to 57.5 µM
Summary of the method: as §2

Hek293T = experiment: as above; details: Gynecologic cancer cell panel viability, ATPlite luminescence, 48 h, control line for the selectivity index; series mostly up to 57.5 µM
Summary of the method: as §2

JEG-3 = experiment: as above; details: Gynecologic cancer cell panel viability, ATPlite luminescence, 48 h; series mostly up to 57.5 µM
Summary of the method: as §2

OV90 = experiment: as above; details: Gynecologic cancer cell panel viability, ATPlite luminescence, 48 h; series mostly up to 57.5 µM
Summary of the method: as §2

PA-1 = experiment: as above; details: Gynecologic cancer cell panel viability, ATPlite luminescence, 48 h; series mostly up to 57.5 µM
Summary of the method: as §2

SKOV3 = experiment: as above; details: Gynecologic cancer cell panel viability, ATPlite luminescence, 48 h; series mostly up to 57.5 µM
Summary of the method: as §2

Tov-21-G = experiment: as above; details: Gynecologic cancer cell panel viability, ATPlite luminescence, 48 h; series mostly up to 57.5 µM
Summary of the method: as §2

Tov112D = experiment: as above; details: Gynecologic cancer cell panel viability, ATPlite luminescence, 48 h; series mostly up to 57.5 µM
Summary of the method: as §2

[1] = Drug repurposing screens with cells derived from glioblastoma tumor samples (AID 1345199); details: GBM patient neurospheres viability, ATP luminescence, 48 h; also: nearly all actives have a fitted effect of over 40% in size
Summary of the method: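 Primary testing used CD133+ neurospheres from four GBM patients, seven concentrations, 48 h exposure and ATP-based viability; confirmation added three slower-growing patient lines.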

CAOV3 = experiment: Primary qHTS to identify gynecologic anti-cancer compounds using libraries of approved drugs and bioactive compounds (AID 1345084); details: Gynecologic cancer cell panel viability, ATPlite luminescence, 48 h; series mostly up to 57.5 µM; also: nearly all actives have a fitted effect of over 55% in size
Summary of the method: as §2

[2] = qHTS assay to identify inhibitors of the type 1 interferon - major histocompatibility complex class I in skeletal muscle: Counter screen cell viability and HiBit confirmation (AID 1347412); details: iHSKM muscle cells + IFN-b, HiBiT or CellTiter-Glo, 24 h, at 45.9 µM (top of the series); also: nearly all actives have a fitted effect of over 60% in size
Summary of the method: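 Myoblasts (C25cl48, HLA-B HiBiT) seeded in medium without dexamethasone, IFN-b 4 ng/ml added except unstimulated columns; 1 hr later compounds pinned (12-pt 1:3, top 46 uM final). Incubated 24 hrs, lysed 10 min, luminescence measured.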

[3] = at 45.9 µM (top of the series), tumour line B
[4] = at 45.9 µM (top of the series), tumour line D
[5] = at 46.1 µM (top of the series), tumour line C
% is scaled to controls: 0 for no effect and ±100 for the full control effect.

CC[C@H]1OC(=O)[C@H](C)[C@@H](O[C@H]2C[C@@](C)(OC)[C@@H](O)[C@H](C)O2)[C@H](C)[C@@H](O[C@@H]2O[C@H](C)C[C@H](N(C)C)[C@@H]2O)[C@](C)(O)C[C@@H](C)CN(C)[C@H](C)[C@@H](O)[C@]1(C)O
inactive: outcome (NIH3T3) | Potency (UISO) | Potency (WaGa)

CC#CCn1c(N2CCC[C@@H](N)C2)nc2c1c(=O)n(Cc1nc(C)c3ccccc3n1)c(=O)n2C
inactive: outcome (NIH3T3) | Potency (UISO) | Potency (WaGa)

CO[C@H]1C[C@@H]2CC[C@@H](C)[C@@](O)(O2)C(=O)C(=O)N2CCCC[C@@H]2C(=O)O[C@H]([C@@H](C)C[C@@H]2CC[C@H](O)[C@H](OC)C2)CC(=O)[C@H](C)C=C(C)[C@@H](O)[C@@H](OC)C(=O)[C@H](C)C[C@H](C)C=CC=CC=C1C
inactive: outcome (NIH3T3) inactive; activator | Potency (UISO)

O=C(OCC#CCSc1nnc(-c2cccc3ccccc23)o1)c1cc2ccccc2s1
inactive: outcome (NIH3T3) | Potency (UISO) | Potency (WaGa)

COc1cccc([C@@H](C)NCCCc2ccccc2Cl)c1
inactive: outcome (NIH3T3) | Potency (UISO) | Potency (WaGa)

COC(=O)[C@@H]1[C@H]2C[C@H]3c4[nH]c5ccccc5c4CCN3C[C@@H]2CC[C@@H]1O
inactive: outcome (NIH3T3) | Potency (UISO) | Potency (WaGa) | Potency (C33A) | Potency (CASKI) | Potency (Es-2) | Potency (HeLa) | Potency (Hek293T) | Potency (JEG-3) | Potency (OV90) | Potency (PA-1) | Potency (SKOV3) | Potency (Tov-21-G) | Potency (Tov112D) | activity, negative = cell killing [1, 3] 3.23% | activity, negative = cell killing [1, 4] 3.82% | activity, negative = cell killing [1, 5] -7.31%

OC[C@@H](O)[C@H](O)[C@H](O)[C@@H](O)CO
inactive: outcome (NIH3T3) | Potency (UISO) | Potency (WaGa) | Potency (C33A) | Potency (CAOV3) | Potency (CASKI) | Potency (Es-2) | Potency (HeLa) | Potency (Hek293T) | Potency (JEG-3) | Potency (OV90) | Potency (PA-1) | Potency (SKOV3) | Potency (Tov-21-G) | Potency (Tov112D) | activity, negative = cell killing [1, 3] 0.357% and -12% | activity, negative = cell killing [1, 4] -2.85% and -9.13% | activity, negative = cell killing ([1]; at 46 µM (top of the series), tumour line A) -13.7% and -24.1% | activity, negative = cell killing [1, 5] -4.39% and -14.9%

CON=C(C(=O)N[C@@H]1C(=O)N2C(C(=O)OCOC(=O)C(C)(C)C)=C(C=Cc3scnc3C)CS[C@H]12)c1csc(N)n1
inactive: outcome (NIH3T3) | Potency (UISO)

COC(=O)C1=CO[C@@H](O)[C@@H]2C(CO)=CC[C@@H]12
inactive: outcome (NIH3T3)

CC(=Cc1ccccc1)C=C1SC(=S)N(CC(=O)O)C1=O
inactive: outcome (NIH3T3) | Potency (UISO) | Potency (WaGa)

CCC(CC)[C@H](NC(C)=O)[C@@H]1[C@H](O)[C@@H](C(=O)O)C[C@@H]1N=C(N)N
inactive: outcome (NIH3T3) | Potency (UISO) | Potency (WaGa)

Cc1cccc(C)c1OCC(C)N (configuration not stated)
inactive: outcome (NIH3T3) | Potency (UISO) | Potency (WaGa) | Potency (C33A) | Potency (CASKI) | Potency (Es-2) | Potency (HeLa) | Potency (Hek293T) | Potency (JEG-3) | Potency (OV90) | Potency (PA-1) | Potency (Tov-21-G) | Potency (Tov112D) | activity, negative = cell killing [1, 3] -9.46% | activity, negative = cell killing [1, 4] 4.9% | activity, negative = cell killing [1, 5] 3.32%

Cc1ccc([C@@H]2O[C@H](CO)[C@@H](O)[C@H](O)[C@@H]2O)cc1Cc1ccc(-c2ccc(F)cc2)s1
inactive: outcome (NIH3T3) | Potency (UISO) | Potency (WaGa)

CCC(=O)O[C@]1(C(=O)CO)CC[C@H]2[C@@H]3CCC4=CC(=O)CC[C@]4(C)[C@@H]3CC[C@@]21C
inactive: outcome (NIH3T3) | Potency (UISO) | Potency (WaGa)

CN(C)CCC=C1c2ccccc2COc2ccc(CC(=O)O)cc21
inactive: outcome (NIH3T3) | Potency (UISO) | Potency (WaGa)

O=c1cc(-c2cccc3c2Sc2ccccc2S3)oc(N2CCOCC2)c1
inactive: outcome (NIH3T3) | Potency (UISO) | Potency (WaGa)

NC(=O)NN=Cc1ccc([N+](=O)[O-])o1
inactive: outcome (NIH3T3) | Potency (UISO)

CO[C@H]1C=CC=C(C)C(=O)NC2=CC(=O)C(NCCN(C)C)=C(C[C@@H](C)C[C@H](OC)[C@@H](O)[C@@H](C)C=C(C)[C@@H]1OC(N)=O)C2=O
active: Potency (UISO) 0.296 µM

Cc1ccc(Nc2cc(-c3cccc(N4C(=O)c5ccccc5C4=O)c3)ncn2)cc1NS(C)(=O)=O
inactive: outcome (NIH3T3) | Potency (UISO) | Potency (WaGa) | Potency (C33A) | Potency (CASKI) | Potency (Es-2) | Potency (HeLa) | Potency (OV90) | Potency (SKOV3) | Potency (Tov-21-G) | Potency (Tov112D)

O=C1C[C@@H](c2ccc(O)cc2)Oc2cc(O)cc(O)c21
inactive: Potency (UISO) | Potency (WaGa)

C[C@H](NC(=O)C(=O)Nc1ccccc1C(C)(C)C)C(=O)N[C@@H](CC(=O)O)C(=O)COc1c(F)c(F)cc(F)c1F
inactive: outcome (NIH3T3) | activity change, negative = inhibition ([2]; HiBiT) -0.932% | activity change, negative = inhibition ([2]; Viability) 0.0107%

O=C(O)c1ccc(-c2c[nH]c3ncc(-c4ccccc4)cc23)cc1C1CCCC1
inactive: Potency (UISO) | Potency (WaGa)

O=C1NC(=O)C(=Cc2ccc3nccnc3c2)S1
inactive: Potency (UISO)

O=C1NC(=O)C(=Cc2ccc3c(c2)OC(F)(F)O3)S1
inactive: Potency (UISO)

CC(C)(C)C(=O)Oc1ccc2c(c1)nc(NC(=O)c1cccc([N+](=O)[O-])c1)n2CCCO
inactive: outcome (NIH3T3) | Potency (WaGa) | activity change, negative = inhibition ([2]; Viability) -3.08%

CC(C)(Cc1ccc2ccccc2c1)NC[C@@H](O)COc1cccc(Cl)c1C#N
inactive: Potency (UISO)

Nc1nc(F)nc2c1ncn2[C@@H]1O[C@H](COP(=O)(O)O)[C@@H](O)[C@H]1O
active: Potency (UISO) 13.2 µM | Potency (WaGa) 14.8 µM

NC(=O)[C@@H](CCC(F)(F)F)N(Cc1ccc(-c2ncon2)cc1F)S(=O)(=O)c1ccc(Cl)cc1
inactive: Potency (UISO) | Potency (WaGa)

CCCCCNC(=O)N1CCC(CN(Cc2ccc(Cl)cc2)Cc2ccc([N+](=O)[O-])s2)C1 (configuration not stated)
inactive: Potency (UISO) | Potency (WaGa)

C=C1C(=O)OC(CCCCCCCC)C1C(=O)O (configuration not stated)
inactive: Potency (UISO) | Potency (WaGa)

C=C1C(=O)OC2C=C(C)CCC=C(C)CCC12 (configuration not stated)
inactive: Potency (UISO)

CC=CC[C@@H](C)C(=O)[C@H]1C(=O)N[C@@H](C(C)C)C(=O)N(C)CC(=O)N(C)[C@@H](CC(C)C)C(=O)N[C@@H](C(C)C)C(=O)N(C)[C@@H](CC(C)C)C(=O)N[C@@H](C)C(=O)N[C@H](C)C(=O)N(C)[C@@H](CC(C)C)C(=O)N(C)[C@@H](CC(C)C)C(=O)N(C)[C@@H](C(C)C)C(=O)N1C
inactive: Potency (UISO) | Potency (WaGa)

CC1(C)S[C@H]2[C@H](NC(=O)[C@@H](N)c3ccc(O)cc3)C(=O)N2[C@@H]1C(=O)O
inactive: Potency (UISO)
active: Potency (WaGa) 2.64 µM
